Rows were chosen to be rich in hits. Some 11% of all compounds tested hit in one or more screens of this group.
Pf growth 48h = Primary qHTS for delayed death inhibitors of the malarial parasite plastid, 48 hour incubation; P. falciparum luciferase growth in erythrocytes, 48 h; Potency, µM (series often up to 28.7 µM), inactives show top-dose activity change, negative = inhibition, usual class: inhibitors; hit rate 5.9% among 310,000; AID 504832, 2011
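In quantitative HTS format, infected erythrocytes bearing luciferase-reporter parasites were treated for a single generation at 37 C. Luminescence after adding detection reagent served as the growth measure.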
HCV inh = qHTS Assay for Inhibitors of Hepatitis C Virus (HCV); AID 651820, 2012; hit rate 3.4% among 340,000; Huh7.5.1 HCVcc-Cre infection, luciferase reporter, 44 h; Potency, µM (top dose mostly 41.8 µM), inactives show top-dose activity change, negative = inhibition, hits mostly inhibitors
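Seed cells (1,000/well) for 4 h; treat with compound and infect with HCVcc-Cre, moi about 0.5. Incubate 44 h, then detect luciferase activity.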
Pf growth 96h = Primary qHTS for delayed death inhibitors of the malarial parasite plastid, 96 hour incubation; Potency, µM (doses to about 28.7 µM), inactives show at the top dose activity change, negative = inhibition, usual class: inhibitors; P. falciparum luciferase reporter growth, 96 h; AID 504834, 2011; hit rate 6.9% among 320,000
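Luminescence readout: decreased luciferase signal marks inhibited growth of reporter-expressing P. falciparum in infected red cells (2% hematocrit, 0.05% parasitemia final), exposed to compound two generations (96 h, 37 C, 5% CO2).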
AMA1 RON2 block = qHTS for Inhibitors of AMA1-RON; Towards Development of Antimalarial Drug Lead: Primary Screen | Plasmodium falciparum AMA1 (3D7) - RON2 peptide interaction | AlphaScreen AMA1-biotinylated RON2 peptide binding | Potency, µM (top dose mostly 58.2 µM), without a hit: top-dose activity change, negative = inhibition, actives largely listed as inhibitors | hit rate 0.2% among 360,000 | AID 720542, 2013;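 further: 0% = vehicle wells and -100% = peptide control; nearly all actives have a fitted effect of over 45% in size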
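AMA1 (3D7) with his tag at 25 nM final met compounds first, then biotinylated RON2 peptide at 25 nM; detection used donor plus acceptor beads, 10 µg/mL apiece, read by AlphaScreen after 30 min at room temperature.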
* hit, by the source's call; i = inactive; ? = inconclusive; . = not tested or not shown; ! = not active in a repeat; [ ] = remark or other dose. The call rests on the fitted dose curve; in most records, active means well fitted curve in the direction sought with a large enough effect; inconclusive means small, poorly fitted or top-dose-only effect, or another doubt; inactive means no such curve, though single readings can be large; an effect the other way counts as inactive or inconclusive. Unless noted, on the % scale 0 is the no-effect control and ±100 the full control effect; potency means the concentration at half of the fitted maximal effect.

SMILES | Pf growth 48h | HCV inh | Pf growth 96h | AMA1 RON2 block
Oc1c(I)cc(I)c2cccnc12 | ? | -7.1%[8.37 µM] | 10.7µM*! | 70.0%
COc1ccc(C(=O)NCCCn2cccn2)cc1OC1CCN(C(C)=O)CC1 | 30.5% | -1.1% | ? | 3.1%
CCc1noc(C)c1C(=O)Nc1cc(S(=O)(=O)N2CCCCC2)ccc1N(C)C | ? | -0.9% | ? | 24.4%
CCCS(=O)(=O)NC(=O)C1(C)CCCN(C(=O)c2cccc(C(F)(F)F)c2)C1 (stereo unspecified) | . | . | . | 6.6%
Cc1ccc(S(=O)(=O)c2cc3ccccc3nc2N)cc1 | ? | -15.1% | 9.28µM* | 5.2%
CC(=O)Nc1c2c(nn1-c1ccccc1)CSC2 | 26.9% | 4.5% | 31.0% | -5.0%
Cc1ccc(S(=O)(=O)N2CCN(c3ccnc4cc(Cl)ccc34)CC2)cc1 | 10.4µM* | ? | ? | -14.2%
COc1cc(C#CC#CCN2CCCCC2)ccc1O | 8.28µM* | -2.2% | 20.4% | ?
O=c1c(-c2ccco2)nc2ccccc2n1C(CCc1ccccc1)c1nc2ccccc2[nH]1 (stereo unspecified) | . | . | . | 4.4%
CCCCCCC(O)(c1ccc(OC)cc1)C(CN1CCOCC1)c1ccccc1 (stereo unspecified) | 1.85µM* | ? | 10.4µM* | 9.6%
Fc1ccccc1NC(=S)Nc1cccc2cnccc12 | -19.9% | ? | 36.3% | 5.8%
COc1ccc(Br)cc1/C=N/NC(=O)c1ccco1 | 18.4% | 9.3% | -8.2% | -7.5%
COc1ccc(-c2cn(Cc3ccc(C(=O)NCc4ccc(C)cc4)cc3)c(C(C)N)n2)cc1 (stereo unspecified) | 11.7µM* | ? | ? | 76.5%
CCC(C)NC(=S)Nc1ccc2nc(N3CCN(CC)CC3)cc(C)c2c1 (stereo unspecified) | 0.0% | ? | ? | -5.3%
CC1(C)CC(C(CC(=O)O)c2ccccc2)CCO1 (stereo unspecified) | -16.3% | 13.3% | 1.9%[5.75 µM] | -3.2%
CCOC(=O)c1cnc2c(C)cccc2c1NCc1ccco1 | ? | 11.2µM* | ? | -1.1%
O=C(/C=C/c1ccc2ccccc2n1)c1cc(Cl)ccc1O | 2.33µM* | 15.8% | ? | -10.1%
S=C1N(c2ccccc2)C(c2ccc(Cl)cc2)N2CCCN12 (stereo unspecified) | -17.4% | 8.5% | ? | -6.6%
CSCC[C@H](NC(=O)N1CCn2c1nc1ccccc12)C(=O)NCc1ccc(F)cc1 | ? | 16.8% | 11.7µM* | 76.8%
O=C(COc1ccc2oc(-c3ccccc3)cc(=O)c2c1)Nc1ccccc1 | 13.2% | -14.0% | 3.7µM* | 1.0%
NC(=O)c1nsc(C(=O)N(c2cccc(F)c2)C(C(=O)NCc2ccccc2)c2ccc(O)cc2)c1N (stereo unspecified) | -23.2% | -27.5% | ? | 8.0%
O=C(CN(c1cccc(C(F)(F)F)c1)S(=O)(=O)c1ccc(Cl)c([N+](=O)[O-])c1)NCc1ccc(F)cc1 | ? | ? | 14.7µM* | -4.0%[11.6 µM]
COc1cccc(N(C(=O)CNC(=O)c2ccco2)C(C(=O)NC2CCCC2)c2ccncc2)c1 (stereo unspecified) | -2.6% | 11.0% | 11.2% | 21.1%
Cc1cc(C(=O)CSc2nn3c(=O)c(C(C)(C)C)nnc3s2)c(C)n1C | -18.1% | -11.4% | ? | 14.1%
Cn1ccc(C(=O)OCC(=O)Nc2ccccc2Cl)n1 | 29.5% | 3.16µM* | ? | 8.4%
SMILES | Pf growth 48h | HCV inh | Pf growth 96h | AMA1 RON2 block
CC(/C=N/Nc1nc(C)cc(C)n1)=C\c1ccc(C(C)C)cc1 | 10.4µM* | -10.3% | ? | 35.9%
Clc1ccccc1CSc1nc2ccncc2[nH]1 | . | -1.9% | ? | 10.1%
COC(=O)c1ccsc1NC(=O)CN1CCN(c2ncccn2)CC1 | 11.7µM* | -6.5% | 0.0% | -9.0%
O=C1c2cccc3cccc(c23)C(=O)N1CCN1CCN(CC(O)COc2ccc3ccccc3c2)CC1 (stereo unspecified) | ? | 11.2µM* | ? | -11.8%[11.6 µM]
CN(CC(=O)Nc1ccccc1Cl)CC(=O)c1c(N)n(Cc2ccccc2)c(=O)n(C)c1=O | -12.4% | -0.2% | ? | 10.1%
COc1ccc(NS(=O)(=O)c2ccc(NC(=O)c3cnn4c(C(F)F)cc(-c5ccc(C)cc5)nc34)cc2)cc1 | ? | . | 0.828µM* | .
O=C(NCC1CC1)c1ccc(Oc2cc(Cl)cc(Cl)c2)o1 | 11.7µM* | ? | 9.28µM* | -24.8%
CCOC(=O)CN(C(=O)CSc1nnc(CNc2ccc(F)cc2)n1C)c1ccccc1 | ? | 9.7% | . | -12.6%
O=C(CC1Oc2ccccc2NC1=O)NCc1ccccc1 (stereo unspecified) | . | -14.0% | -4.5% | 22.6%
